Data as given in PubChem BioAssay (NCATS).
Results filed as inconclusive are left out. Calls of active or inactive are those of the source. Calls follow the shape of the dose curve; as a rule, active = well fitted curve in the direction sought with a large enough effect in the signal ratio, with a control signal flat (not every such curve was filed as active); inconclusive = small, poorly fitted or top-dose-only effect, or effect the other way, or a change in a side signal; inactive = no such curve, though single readings can be large or run the other way; the % refers to the signal ratio.

Each molecule was assayed against Estrogen receptor (Homo sapiens) (UniProt P03372) (assay: qHTS assay for small molecule antagonists of estrogen receptor alpha signaling (AID 588513)). Settings: ER-alpha-UAS-bla HEK293, beta-lactamase ratio, antagonist mode; series mostly up to 76.9 µM; activity, negative = inhibition: at the top concentration.
Sequence of Estrogen receptor (Homo sapiens) (P03372 whole entry, looked up): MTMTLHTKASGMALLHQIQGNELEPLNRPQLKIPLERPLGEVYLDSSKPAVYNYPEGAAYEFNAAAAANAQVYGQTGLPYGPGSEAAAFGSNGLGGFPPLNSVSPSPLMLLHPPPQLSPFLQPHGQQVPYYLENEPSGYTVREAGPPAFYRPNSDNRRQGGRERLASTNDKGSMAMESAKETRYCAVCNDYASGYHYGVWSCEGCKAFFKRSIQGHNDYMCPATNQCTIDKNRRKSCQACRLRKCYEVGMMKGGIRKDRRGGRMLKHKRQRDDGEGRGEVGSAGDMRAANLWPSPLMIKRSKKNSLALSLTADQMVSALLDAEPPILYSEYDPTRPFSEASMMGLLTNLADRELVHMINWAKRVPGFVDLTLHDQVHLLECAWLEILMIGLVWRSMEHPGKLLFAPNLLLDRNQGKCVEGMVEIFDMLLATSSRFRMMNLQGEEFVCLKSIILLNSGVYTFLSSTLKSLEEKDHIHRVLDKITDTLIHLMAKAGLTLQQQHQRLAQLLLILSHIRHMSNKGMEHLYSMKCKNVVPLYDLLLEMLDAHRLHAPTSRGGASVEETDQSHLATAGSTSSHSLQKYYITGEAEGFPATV
Text: NIH Chemical Genomics Center [NCGC]
U.S. Environmental Protection Agency [EPA]
National Institutes of Environmental Health Sciences [NIEHS]
National Toxicology Program [NTP]
Estrogen receptor alpha (ER-alpha) is an important member of nuclear hormone receptors. ER-alpha plays important role in breast cancer as well as in other women's health issues. The majority of breast cancers is estrogen receptor (ER) positive and depends on estrogen for growth. There is also growing concern for some of environmental chemicals which may contribute the increasing the incidence of breast cancer. Therefore, it is important to understand the effect of environmental chemicals in ER-alpha signaling pathway.
NCGC Assay Protocol Summary
Using a beta-lactamase reporter-gene under control of the ER response element, a cell-based assay [ER-alpha-UAS-bla GripTiteTM cell-Based Assay from Invitrogen] was used to measure ER-alpha signaling pathway in antagonist mode. ER-alpha-UAS-bla-GripTite HEK 293 cells were used with assay medium containing 2% charcoal/dextran treated FBS, 0.1 mM NEAA and 1 mM sodium pyruvate. Cells were cultured in this assay medium overnight in the flasks before the assay. The assay was performed in clear bottom black Greiner 1536-well plates. 17-beta-estradiol was used as a positive control in the screen. Library compounds were measured for their ability to inhibit the reporter gene activity. Compounds were screened in a titration series in 1536-well format. […] Data was normalized relative to 17-beta-estradiol control (0.5nM, 100%), and DMSO only wells (basal, 0%). Concentration-response titration points for each compound were fitted to the Hill equation yielding concentrations of half-maximal inhibition (IC50) and maximal response (efficacy) values.
qHTS protocol for ER-alpha beta-lactamase assay in antagonist mode
[Step] [Parameter] [Value] [Description]
1. Reagent; 5 uL; 5000 cells/well
2. Incubation; 37 C for 4 hrs
- Dose response, Start 38uM, 1:2 dilutions with duplicates
- Two columns with 38 and 19uM (final) concentration.
5. Agonist (Stimulator); 1uL; 17-beta-estradiol at 0.5nM (final) concentration
6. Incubation; 37 C for 18 hrs
7. Detection reagent; 1 uL of CCF4-dye
8. Incubation; RT for 2 hrs
9. Detection; Fluorescence; Envision plate reader or Acumen plate reader
% is scaled to controls: 0 for no effect and ±100 for the full control effect.

SMILES	outcome	activity, negative = inhibition
CC(O)CO (stereo not drawn)	inactive	–
CCCCCCCC/C=C\CCCCCCCC(=O)O	–	11.3% (inactive)
CCCCCCCC(=O)O	inactive	–
CCCCC/C=C\C/C=C\CCCCCCCC(=O)O	–	-11.6% (inactive)
O=C(O)CCC(=O)C(=O)O	–	19% (inactive)
CC1=C2[C@@H]([C@H](C)CC[C@H]2/C=C(\C)C(=O)O)[C@H](O)C1	–	-0.793% (inactive)
CC1=C(/C=C/C(C)=C/C=C/C(C)=C/CO)C(C)(C)CCC1	–	-1.86% (inactive)
CCOC(C)=O	–	5.98% (inactive)
CC1(C)C(C=C(Cl)Cl)C1C(=O)OCc1cccc(Oc2ccccc2)c1 (stereo not drawn)	inactive	–
O=CCCCC=O	–	30.1% (inactive)
CC(C)=O	–	12.8% (inactive)
CC1=CCC(C(C)(C)O)CC1 (stereo not drawn)	–	-6.26% (inactive)
CCOc1ccc2c(c1)C(C)=CC(C)(C)N2	–	12% (inactive)
